Source: PubChem BioAssay AID623888 (Vanderbilt Specialized Chemistry Center, 2012)

Biological target: Metabotropic glutamate receptor 3 (Rattus norvegicus) (UniProt P31422)
Assay: PubChem AID 623888
Conditions: HEK/GIRK rat mGlu3, thallium flux fluorescence, Schild, at 10 µM; % glutamate max: glutamate max response with compound, stronger effect = lower value; glutamate EC50 fold shift: stronger effect = higher value

Metabotropic glutamate receptor 3 (Rattus norvegicus), sequence (P31422 whole entry, looked up): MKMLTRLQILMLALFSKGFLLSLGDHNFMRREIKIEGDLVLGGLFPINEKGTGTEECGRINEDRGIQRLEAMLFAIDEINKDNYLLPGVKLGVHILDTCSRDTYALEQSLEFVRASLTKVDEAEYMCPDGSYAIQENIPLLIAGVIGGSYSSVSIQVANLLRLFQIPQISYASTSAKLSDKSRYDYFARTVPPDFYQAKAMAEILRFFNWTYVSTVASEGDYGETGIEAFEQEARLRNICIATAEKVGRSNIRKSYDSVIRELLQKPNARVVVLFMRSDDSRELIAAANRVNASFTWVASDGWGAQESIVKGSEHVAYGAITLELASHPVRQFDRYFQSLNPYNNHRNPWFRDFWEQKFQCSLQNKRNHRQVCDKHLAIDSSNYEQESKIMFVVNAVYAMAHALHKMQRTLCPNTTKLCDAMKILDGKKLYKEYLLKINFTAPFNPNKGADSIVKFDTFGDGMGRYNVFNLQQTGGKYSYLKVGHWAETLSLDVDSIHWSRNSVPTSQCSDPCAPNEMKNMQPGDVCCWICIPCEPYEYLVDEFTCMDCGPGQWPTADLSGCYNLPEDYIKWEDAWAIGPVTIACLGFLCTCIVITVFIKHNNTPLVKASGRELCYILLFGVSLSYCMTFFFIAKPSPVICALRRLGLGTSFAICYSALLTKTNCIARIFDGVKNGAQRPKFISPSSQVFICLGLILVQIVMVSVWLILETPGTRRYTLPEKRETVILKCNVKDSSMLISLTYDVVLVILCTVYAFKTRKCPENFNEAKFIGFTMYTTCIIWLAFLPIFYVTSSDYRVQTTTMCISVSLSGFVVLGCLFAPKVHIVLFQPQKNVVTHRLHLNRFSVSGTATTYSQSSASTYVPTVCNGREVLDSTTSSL

**Q.** `COc1ccc(C#Cc2ccc(C(=O)N3CCC[C@@H](CO)C3)cc2)cc1` was tested. Which % glutamate max did it give?
**A.** 24.5%

**Q.** And the glutamate EC50 fold shift?
**A.** 8.96
